EBV gp42 inh – Epstein-Barr virus gp42 inhibitors, primary screen, biochemical, uHTS, fluorescence polarization; Glycoprotein 42 (Epstein-Barr virus (strain AG876)), Q1HVG2; Fluorescence polarization binding assay, mP read-out; inhibition, % (tested at 21.74 µM); 220,000 compounds, 0.42% hits; AID 1085, 2008; in the data active = inhibition above about 50%
BCLXL inh – inhibitors of human Bcl-xL, primary screen, biochemical, fluorescence polarization, HTS; inhibition, % at 10.9 µM; AID 2129, 2009; 320,000 compounds, 0.7% hits; GST-Bcl-xL / FITC-Bim BH3 peptide fluorescence polarization;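 active = inhibition above the mean of all tested compounds plus 3 SD, cutoff set per campaign, cut at about 30% in these data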;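 also: 0% = DMSO wells and 100% = unlabeled Bim-BH3 peptide competitor; inhibitors lower millipolarization by displacing the labeled peptide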
Target sequence (Q07817 whole entry, looked up): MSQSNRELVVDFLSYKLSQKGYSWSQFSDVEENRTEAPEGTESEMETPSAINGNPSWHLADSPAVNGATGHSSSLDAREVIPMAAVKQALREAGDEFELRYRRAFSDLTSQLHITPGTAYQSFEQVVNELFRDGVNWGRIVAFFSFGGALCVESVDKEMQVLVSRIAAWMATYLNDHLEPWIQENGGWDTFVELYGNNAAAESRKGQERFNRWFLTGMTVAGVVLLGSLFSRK
GLD-1 RNA inh – GLD-1/TGE RNA complex disruptors, primary screen, biochemical, fluorescence polarization; purified GLD-1 + fluorescein TGE RNA; inhibition, % at 5.96 µM; 320,000 compounds, 0.44% hits; Female germline-specific tumor suppressor gld-1 (Caenorhabditis elegans), Q17339; AID 2280, 2010;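 active = percent inhibition above a per-plate cutoff, the plate mean of test compounds plus 3 SD, cut at about 30% in these data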;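 also: 0% = DMSO wells with GLD-1 and probe and 100% = wells lacking GLD-1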
Target sequence (Q17339 whole entry, looked up): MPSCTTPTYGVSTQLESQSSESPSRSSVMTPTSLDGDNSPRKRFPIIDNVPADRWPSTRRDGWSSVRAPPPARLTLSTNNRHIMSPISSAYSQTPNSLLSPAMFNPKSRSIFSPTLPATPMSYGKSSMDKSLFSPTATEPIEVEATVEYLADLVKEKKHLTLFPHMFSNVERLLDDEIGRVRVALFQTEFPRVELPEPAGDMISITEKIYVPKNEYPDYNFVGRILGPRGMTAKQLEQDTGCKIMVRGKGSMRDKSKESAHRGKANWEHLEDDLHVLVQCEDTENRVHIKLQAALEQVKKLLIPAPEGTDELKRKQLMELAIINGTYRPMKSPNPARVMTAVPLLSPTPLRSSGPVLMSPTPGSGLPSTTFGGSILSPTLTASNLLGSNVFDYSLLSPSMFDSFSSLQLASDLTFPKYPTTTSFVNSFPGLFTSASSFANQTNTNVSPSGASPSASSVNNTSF
MEX-5 binding – MEX-5 zinc finger RNA-binding disruptors – biochemical, C. elegans, fluorescence polarization, MLPCN library, primary screen | 300,000 compounds, 0.38% hits | activity score (negative = inhibition of binding), % at 10 µM | Zinc finger protein mex-5 (Caenorhabditis elegans), Q9XUB2 | AID 1832, 2009 | MEX-5/FITC-TCR2 RNA binding; hits give low values;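 active = inhibition past about -25% in most replicates, and total fluorescence under double the plate's negative control median, limit read from the data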;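 also: 0% = DMSO and -100% = 5 µM competing unlabeled TCR2 RNA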
E coli Lon inh – inhibitors of E. coli Lon protease, primary screen, biochemical, fluorescence polarization; P0A9M0; purified E. coli Lon protease; inhibition, % at 7.94 µM; 360,000 compounds, 0.42% hits; AID 602123, 2011; in the data active = inhibition above about 13%, passing the limit was not always enough;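 also: 0% = enzyme with probe and DMSO and 100% = no enzyme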
MCL1-BIM inh – inhibitors of MCL1 binding to BIM-BH3, primary screen, biochemical, fluorescence polarization | AID 2057, 2009 | inhibition, % at 10.9 µM | Induced myeloid leukemia cell differentiation protein Mcl-1 (Homo sapiens), Q07820 | 320,000 compounds, 0.68% hits | GST-MCL1 / FITC-Bim-BH3 fluorescence polarization;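 active = inhibition above the mean inhibition of all tested compounds plus 3 SD, set per campaign, cut at about 40% in these data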;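 also: 0% = DMSO wells and 100% = unlabeled Bim-BH3 peptide control; higher means more loss of mP so more displacement of Bim peptide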
eLon confirm – E. coli Lon protease inhibitor retest, confirmation, biochemical, fluorescence polarization; shares compounds with E coli Lon inh; AID 602230, 2012; 1,400 compounds, 31% hits; purified E. coli Lon; inhibition, % at 7.94 µM; in the data active = inhibition above about 16%;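 also: 0% = enzyme with probe and DMSO and 100% = no enzyme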
Numbers without * were called inactive; ? = inconclusive; / = no result shown; + = active, no number. Only some compounds are listed: those with a hit (about 1.5% of all), similar ones and a draw of the others.

SMILES	EBV gp42 inh	BCLXL inh	GLD-1 RNA inh	MEX-5 binding	E coli Lon inh	MCL1-BIM inh	eLon confirm
CC(=O)c1ccc(OCCCC(=O)N2CCN(S(=O)(=O)c3cccs3)CC2)cc1	-20.2	-0.4	1.7	-0.1	-0.5	-13.3	/
O=C(Cc1ccccc1F)Nc1nc2ccccc2[nH]1	5.5	-0.7	2.1	-3.6	-2.8	-8.0	/
COc1cc2c(C#N)c(N3CCc4ccccc4C3)nc(N)c2c(N)n1	/	23.3	15.9	0.2	55.7*	29.8	-16.1
Cc1nn(-c2ccccc2)c(Cl)c1/C=N/NC(=O)c1ccccc1NS(=O)(=O)c1cccs1	1.0	-1.0	2.3	-4.1	-7.1	-3.7	/
CCN1CCc2c(C#N)c(N3CCCCC3)nc(NCc3ccccc3)c2C1	2.1	21.8	13.9	-0.6	7.9	15.7	/
COC(=O)C1=C(C(=O)OC)C2C(C)=CC(C)=CN2C(C(=O)OC)=C1C(=O)OC (stereo not given)	0.3	22.8	13.7	-6.9	20.3*	24.4	13.4
COc1ccc(C2C3=C(CC(C)(C)CC3=O)Oc3ncn4nc(-c5ccccc5)nc4c32)cc1 (stereo not given)	/	/	/	/	25.6*	/	-5.5
CCC(=NCCN1CCNCC1)C1=C(O)CC(C)(C)CC1=O	-4.3	3.3	6.6	-2.8	2.3	-0.9	/
O=c1c2ccccc2sn1-c1nccs1	-9.6	/	/	1.4	22.3*	/	19.7*
O=C(Cc1cccc2ccccc12)Nc1nc2ccccc2[nH]1	-17.2	-1.4	7.3	-2.4	64.8*	-0.3	3.4
O=C(CN1C(=O)NC2(CCCCC2)C1=O)N1CCN(S(=O)(=O)c2ccc(Cl)s2)CC1	/	-14.6	-4.9	/	18.8*	-20.9	-7.2
Nc1c(Cl)ncnc1N/N=C/c1ccccn1	3.1	15.2	18.9	/	/	23.2	/
COc1ccc(C(=O)Nc2ccc(S(=O)(=O)Nc3nccc(C)n3)cc2)cc1	/	10.9	-3.5	0.2	-6.9	10.4	/
O=C1c2cccc3cccc(c23)C(=O)N1c1nccs1	-22.9	-2.2	8.5	0.0	-5.2	-1.8	/
C=CCOc1ccccc1CNc1ccc2[nH]c(=O)[nH]c2c1	0.2	7.1	-3.0	-0.9	25.3*	0.7	-3.5
Nc1scc2c(C(=O)N/N=C/c3ccc(Cl)cc3)nn(-c3ccccc3)c(=O)c12	-8.7	42.6*	11.5	-3.8	14.7*	40.5*	16.6*
CCn1c(SCC(=O)Nc2cc(C)on2)nnc1-c1ccco1	-4.3	2.6	-0.8	-1.4	1.5	-2.4	/
ON(CCc1ccccn1)CCc1ccccn1	/	/	/	/	37.6*	/	25.1*
CCn1c(/C=C/c2ccccc2Cl)nc2ccccc2c1=O	/	-7.5	3.9	1.9	2.4	-8.9	/
O=C(CN1CCSCC1)N/N=C/c1ccc(F)c(F)c1	-17.3	2.3	5.6	0.9	27.0*	-2.2	-1.0
O=C(Nc1ccccc1)c1ccc(-c2ccc([N+](=O)[O-])cc2)o1	/	-3.4	1.7	3.3	29.9*	-8.4	-4.9
Cc1ccc(NC(=O)CC2SC(=O)N(c3ccccc3)C2=O)cc1 (stereo not given)	-7.9	9.4	1.2	-2.9	-2.9	6.1	/
CCN1CCN(C(=O)Cn2nc(C)c3sc4ccccc4c3c2=O)CC1	/	2.7	-5.4	1.1	21.0*	-0.2	0.9
CC(C)Cc1nnc(NC(=O)CCC(=O)N2CCC(C)CC2)s1	/	7.1	3.1	0.5	-6.1	-3.1	/
O=CNCc1nc2ccccc2n1CCc1ccccc1	/	2.3	3.5	0.5	-5.5	8.0	/
SMILES	EBV gp42 inh	BCLXL inh	GLD-1 RNA inh	MEX-5 binding	E coli Lon inh	MCL1-BIM inh	eLon confirm
COc1ccc(/C=C/c2cc(C(=O)O)c3ccccc3n2)cc1	-7.1	6.5	10.1	-3.8	+	3.4	3.0
CCN(CC)c1ccc(N=C2C=CC(=O)C=C2NC(C)=O)cc1	/	/	/	/	37.6*	/	-10.8
COc1ccccc1CC(=O)NCc1csc(-c2cccs2)n1	-2.6	8.3	3.6	1.6	-3.9	3.8	/
COc1ccc(NC(=O)Nc2ccc(OCc3ccccc3)cc2)cn1	/	/	/	-37.2*	24.9*	/	24.7*
COc1c(Br)cc(/C=N/n2c(-c3ccccc3)n[nH]c2=S)c(O)c1Br	/	-7.0	6.5	0.3	19.4*	11.4	-11.2
Cc1ccccc1NC(=O)c1cc(=O)c2ccccc2o1	-14.7	0.1	3.1	1.0	10.5	-2.7	/
CCN(CC)c1ccc(/C=C2/C(=O)ON=C2C)cc1	-295.2	-90.9	-179.2	34.0	-258.9	-214.8	/
Cc1cc(Br)cn2c(Cc3ccsc3)c(-c3ccc(Cl)cc3)nc12	/	/	/	/	17.2*	/	30.5*
COC(=O)c1ccc(=O)n(Cc2ccc3c(c2)OCO3)c1	1.3	4.1	-3.5	-1.4	20.6*	-4.4	-7.0
CCC/C(=N\NC(=O)c1csc(C)c1C)c1cccs1	-14.4	1.0	-2.5	0.1	-10.5	3.4	/
COc1ccc(O)c(C(=O)c2cnn(-c3ccccn3)c2)c1	-1.1	0.2	-6.2	1.7	84.2*	-7.8	-12.5
COc1cc2c3nnc(-c4ccc(F)cc4)c-3cn(Cc3ccc(C)cc3)c2cc1OC	-118.0	13.1	-4.2	?	-3.5	-15.7	/
O=C(N/N=C/c1coc2ccc(Cl)cc2c1=O)c1ccc(O)cc1	/	/	/	-3.6	-0.8	/	/
COc1ccc(/C=N/NC(=O)CCSc2nc3ccccc3s2)cc1OC	-2.4	3.8	2.7	-2.1	-1.3	6.0	/
Cc1ccc(S(=O)(=O)N[C@@H](Cc2ccccc2)C(=O)N2CCC[C@@H]2C(=O)O)cc1	/	6.2	-2.5	0.4	16.7*	6.9	5.7
Fc1ccc(CN2CCN(c3ncnc4scc(-c5ccc(F)cc5)c34)CC2)cc1	/	-3.3	-3.8	-1.0	-9.0	0.7	/
Cc1nccn1CC(O)COc1ccc(Cl)cc1Cl (stereo not given)	/	-0.8	-2.7	-0.4	1.9	1.1	/
N#CC1=C2N=C(N)c3ccccc3N2C2=C(C(=O)CCC2)C1c1ccccc1F (stereo not given)	26.3	23.8	13.5	-0.2	71.2*	20.6	3.8
O=C(Nc1nc2c(Br)cccc2s1)C1CC1	/	4.2	1.1	-1.5	23.1*	-3.2	81.0*
COc1ccc(C(C(=O)NC2CCCC2)N(C(=O)c2ccoc2C)c2ccccc2)cc1 (stereo not given)	-0.8	-0.8	-0.2	3.4	-2.3	-6.2	/
Cc1cc(C(=O)CSc2nnc(-c3ccncc3)n2-c2ccccc2)c(C)n1C	6.3	12.0	16.2	-0.6	18.7*	10.2	-73.2
CC1CCCC(C)N1C(=O)COC(=O)c1ccc(Br)c(S(=O)(=O)N2CCOCC2)c1 (stereo not given)	/	/	5.8	/	-8.3	/	/

Compound activity deposited in PubChem BioAssay by several laboratories.
